Measured values reported in PubChem BioAssay (NCATS).
Several values for one entry are separate records, joined by “and”; a condition that tells them apart may be missing. Identical values can stand only once. Results filed as inconclusive are left out. Values without a mark were called inactive. Activity calls are given as the source filed them. Calls follow the shape of the dose curve; as a rule, active = well fitted curve in the direction sought with a large enough effect; inconclusive = small, poorly fitted or top-dose-only effect, or another doubt; inactive = no such curve, though single readings can be large; an effect the other way counts as inactive or inconclusive.

Experiments:
[1] = Viability qHTS for spleen associated tyrosine kinase inhibitor (SYKi) naive MV4-11 cells (AID 1963823); also: nearly all actives have a fitted effect of over 40% in size
In short: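 Luminescence from CellTiter-Glo, developed 10 min at room temperature, gave viability of MV4-11 cells never exposed to SYK inhibitor. Cells (500/well) had been incubated with compounds for 72 hr under standard culture conditions.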

[2] = Viability qHTS for spleen associated tyrosine kinase inhibitor (SYKi) drug resistant MV4-11 cells (AID 1963824); also: nearly all actives have a fitted effect of over 35% in size
In short: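 SYK inhibitor-resistant MV4-11 AML cells, 500 per well, added to predispensed compounds and incubated 72 hr at 37 C, 5% CO2. Viability measured by CellTiter-Glo luminescence after 10 min at room temperature.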

[3] = Cellular viability qHTS for adrenocortical cancer (ACC) cell line SW-13 (AID 1963989); details: SW-13 ACC cells viability, CellTiter-Glo, 48 h; activity (max response): active compounds read low; also: nearly all actives have a fitted effect of over 65% in size;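 as to activity (max response): cells grown in serum-free medium with ITS supplement; % is scaled to controls: 0 for no effect and ±100 for the full control effect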
In short: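 SW-13 cells in ITS-supplemented serum-free DMEM were plated overnight, then exposed for 48 h at 37C to compound titrations (up to 46 uM final). Viability was read by CellTiter-Glo luminescence; four-parameter logistic fits gave IC50 and efficacy.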

[4] = Cellular viability qHTS for adrenocortical cancer (ACC) cell line NCI-H295R (AID 1963990); also: nearly all actives have a fitted effect of over 60% in size;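 as to activity change, negative = viability loss: 0% = DMSO only wells and -100% = full killing with cytotoxic reference compound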
In short: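 Luminescent ATP read-out (CellTiter-Glo, 20 min RT) after 48 h drug exposure of NCI-H295R cells; a titration up to 46 uM final. Data normalized to doxorubicin (100% inhibition) and DMSO (0%); 4-parameter fit gives IC50, max response.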
Potency is read from the fitted curve at half-maximal effect.

SMILES	Potency [1]	Potency [2]	activity (max response) [3]	Potency [4]	Potency [3]	viability (% of control) [1]	viability, % of control [2]	activity change, negative = viability loss [4]
COCCOc1cnc2ccn([C@H](C)c3nnc4c(F)cc(-c5cnn(C)c5)cn34)c(=O)c2c1	inactive	inactive	-16.1%	inactive	–	–	–	–
COc1ccc(-c2cc(=O)c3c(O)cc(O[C@@H]4O[C@H](CO[C@@H]5O[C@@H](C)[C@H](O)[C@@H](O)[C@H]5O)[C@@H](O)[C@H](O)[C@H]4O)cc3o2)cc1O	inactive	inactive	-2.14% and 4.75%	inactive	–	–	–	–
CN(Cc1ccc(/C=C/C(=O)NO)cc1)CC12CC3CC(CC(C3)C1)C2	0.296 µM (active)	0.235 µM (active)	–	0.447 µM (active)	2.24 µM (active)	–	–	–
Cc1c(C)c2c(c(C)c1OC(=O)CCC(=O)OCCO)CC[C@@](C)(CCC[C@H](C)CCC[C@H](C)CCCC(C)C)O2	inactive	inactive	–	13 µM (active)	18.4 µM (active)	–	–	–
C[C@@H](Oc1ccc2[nH]nc(/C=C/c3cnn(CCO)c3)c2c1)c1c(Cl)cncc1Cl	0.0235 µM (active)	0.0525 µM (active)	–	5.01 µM (active)	3.98 µM (active)	–	–	–
Cc1c(NC(=O)c2cc(C(N)=O)nc3cc(F)ccc23)c(C(F)(F)F)nn1Cc1ccc(C(C)(C)C)cc1	20.9 µM (active)	16.6 µM (active)	8.86%	inactive	–	–	–	–
O=C(O)C[C@H](O)C[C@H](O)/C=C/c1c(C2CC2)nc2ccccc2c1-c1ccc(F)cc1	461 nM (active) and 525 nM (active)	164 nM (active) and 235 nM (active)	–	3.55 µM (active)	3.16 µM (active)	–	–	–
Nc1ccc(O)c([N+](=O)[O-])c1	inactive	0.0611 µM (active)	0.787%	inactive	–	–	–	–
Cc1ccc(-c2ncc(Cl)cc2-c2ccc(S(C)(=O)=O)cc2)cn1	inactive	inactive	3.04% and -7.76%	inactive	–	–	–	–
OCC(CO)N[C@H]1C[C@](O)(CO)[C@@H](O)[C@H](O)[C@H]1O	inactive	inactive	4.01%	inactive	–	–	–	–
CN(C)CCNC(=O)NC[C@H]1CC[C@@H]2[C@H](O1)c1cc(C(F)(F)F)ccc1N[C@H]2c1ccccc1	0.148 µM (active)	0.132 µM (active)	–	0.891 µM (active)	0.251 µM (active)	–	–	–
COc1cc(C(=O)NCc2ccc(OCCN(C)C)cc2)cc(OC)c1OC	inactive	inactive	-6.7%	inactive	–	–	–	–
CN1CCN(C(=O)c2ccc(-c3ccc4c(C=O)c(O)ccc4c3)s2)CC1	16.6 µM (active)	14.8 µM (active)	9.42%	inactive	–	–	–	–
CCOCCn1c(N2CCCN(C)CC2)nc2ccccc21	inactive	inactive	-8.77%	inactive	–	–	–	–
CCCc1ccc(OCC(=O)N2CCN(C(=O)COc3ccc(CCC)cc3OC)CC2)c(OC)c1	inactive	inactive	4.95%	inactive	–	–	–	–
CC(=O)N[C@H]1[C@H](O[C@@H]2c3ccc(c(Cl)c3)Oc3cc4cc(c3O[C@@H]3O[C@H](CO)[C@@H](O)[C@H](O)[C@H]3NC(=O)CCCCCCCC(C)C)Oc3ccc(cc3Cl)C[C@H]3NC(=O)[C@H](N)c5ccc(O)c(c5)Oc5cc(O)cc(c5)[C@H](NC3=O)C(=O)N[C@H]4C(=O)N[C@H]3C(=O)N[C@@H]2C(=O)N[C@@H](C(=O)O)c2cc(O)cc(O[C@H]4O[C@H](CO)[C@@H](O)[C@H](O)[C@@H]4O)c2-c2cc3ccc2O)O[C@H](CO)[C@@H](O)[C@@H]1O	inactive	inactive	11.6%	inactive	–	–	–	–
CC(C)N(CCCNC(=O)Nc1ccc(C(C)(C)C)cc1)C[C@H]1O[C@@H](n2cc(Br)c3c(N)ncnc32)[C@H](O)[C@@H]1O	4.68 µM (active)	18.4 µM (active) and 7.42 µM (active)	–	25.1 µM (active)	28.2 µM (active)	–	–	–
CCCCCCCCCCCCCCCC[N+](C)(C)CCN(Cc1ccc(OC)cc1)c1ncccn1	2.66 µM (active)	2.11 µM (active)	–	16.4 µM (active)	20.6 µM (active)	–	–	–
C[C@]12CCC(=O)C=C1CC[C@@H]1[C@@H]2[C@@H](O)C[C@@]2(C)[C@H]1CC[C@]2(O)C(=O)COC(=O)CCC(=O)O	inactive	inactive	3.9%	inactive	–	–	–	–
O=C(O)COC(=O)Cc1ccccc1Nc1c(Cl)cccc1Cl	inactive	inactive	7.51%	inactive	–	–	–	–
CCn1ccnc1CC1COc2ccccc2O1 (configuration not stated)	inactive	inactive	8.12%	inactive	–	–	–	–
CCN(CC)CCNc1ccc(C)c2sc3ccccc3c(=O)c12	5.25 µM (active)	7.42 µM (active)	–	15.8 µM (active)	25.1 µM (active)	–	–	–
Cc1ccc([N+](=O)[O-])cc1S(=O)(=O)N(C)/N=C/c1cnc2ccc(Br)cn12	16.4 nM (active) and 26.3 nM (active)	16.4 nM (active) and 46.8 nM (active)	–	0.282 µM (active)	0.282 µM (active)	–	–	–
C[C@@]12C(=O)OC(=O)[C@]1(C)[C@H]1CC[C@@H]2O1	2.63 µM (active)	2.63 µM (active)	–	3.98 µM (active)	15.8 µM (active)	–	–	–

SMILES	Potency [1]	Potency [2]	activity (max response) [3]	Potency [4]	Potency [3]	viability (% of control) [1]	viability, % of control [2]	activity change, negative = viability loss [4]
CCN1CCN(c2cc(-c3ccc(F)cc3)c3c(n2)CCCCCC3)CC1	inactive	inactive	-1.29%	inactive	–	–	–	–
Cc1cc(C)cc(OCC2CNC(=O)O2)c1 (configuration not stated)	inactive	inactive	4.02%	inactive	–	–	–	–
Nc1ccc(/C=C/C(=O)NCc2cc3cc(-c4ccc(C(=O)N5CCC(F)(F)CC5)cc4)cc(-c4ccc(F)cc4)c3o2)cn1	148 nM (active) and 184 nM (active)	0.206 µM (active)	–	1 µM (active)	1.12 µM (active)	–	–	–
CC1(C)CN(C(=O)c2ccc(-c3cccc4nc(NC(=O)C5CC5)nn34)cc2)C1	6.61 µM (active)	16.4 µM (active)	2.66%	inactive	–	–	–	–
NC1=N[C@@]2(c3cc(NC(=O)c4ccc(F)cn4)ccc3F)COC[C@H]2CS1	inactive	14.8 µM (active)	-8.2%	inactive	–	–	–	–
COc1c2occc2c(OC)c2c(=O)cc(C)oc12	inactive	inactive	12.7%	inactive	–	–	–	–
CN(C)C/C=C/C(=O)Nc1cc2c(Nc3ccc(F)c(Cl)c3)ncnc2cc1O[C@H]1CCOC1	1.48 µM (active)	1.86 µM (active)	–	7.08 µM (active)	0.891 µM (active)	–	–	–
Cc1[nH]cnc1CN1CCN(C(=O)N[C@@H](CC(C)C)C(=O)O)[C@@H](Cc2ccccc2)C1=O	inactive	inactive	6.54%	inactive	–	–	–	–
COc1cc2c(cc1OC)CN(CCc1ccc(-n3nnc(-c4cc(OC)c(OC)cc4NC(=O)c4cc(=O)c5ccccc5o4)n3)cc1)CC2	–	–	-2.39%	–	–	79.1% [at 0.588 µM]	98% [at 0.588 µM]	-5.76% [at 0.587 µM]
CC(C)(Oc1ccc(CCNC(=O)c2ccc(Cl)cc2)cc1)C(=O)O	inactive	inactive	-0.538%	inactive	–	–	–	–
O=C([O-])C[O-].[Pt+2]	inactive	inactive	-1.3%	inactive	–	–	–	–
Cc1cc(N2CCOCC2)ccc1Nc1nc(NC2CCCCC2)c2[nH]cnc2n1	0.833 µM (active)	0.461 µM (active)	–	28.2 µM (active)	25.1 µM (active)	–	–	–
Nc1ccc(F)cc1NC(=O)c1ccc(CNC(=O)/C=C/c2cccnc2)cc1	1.66 µM (active)	0.833 µM (active)	–	3.55 µM (active)	11.2 µM (active)	–	–	–
Cn1cc(-c2ccc(S(=O)(=O)n3ccc(/C=C/C(=O)Nc4ccccc4N)c3)cc2)cn1	651 nM (active) and 934 nM (active)	580 nM (active) and 742 nM (active)	–	0.891 µM (active)	0.794 µM (active)	–	–	–
C=C1C[C@H]2C=Nc3cc(OCCCOc4cc5c(cc4OC)C(=O)N4CC(=C)C[C@H]4C=N5)c(OC)cc3C(=O)N2C1	inactive	inactive	–	0.1 µM (active)	0.01 µM (active)	–	–	–
O=C(O)CCC(=O)Nc1ccc(S(=O)(=O)Nc2nccs2)cc1	inactive	inactive	-7.1%	inactive	–	–	–	–
NCc1ccc(S(N)(=O)=O)cc1	inactive	inactive	-8.11%	inactive	–	–	–	–
C[C@@H]1N=C(N)NC(N(C)C)=N1	inactive	inactive	-4.04%	inactive	–	–	–	–
CC[C@@H](C)Nc1cc(C(=O)NC2CC3CC[C@@H](C2)N3c2ccc(C(=O)C3CC3)cn2)c(C)cc1C(N)=O (some centres not stated)	0.013 µM (active)	0.0259 µM (active)	–	0.355 µM (active)	0.178 µM (active)	–	–	–
CN1CCN(C2CCC(n3cc(-c4ccc(Oc5ccccc5)cc4)c4c(N)ncnc43)CC2)CC1 (configuration not stated)	0.0231 µM (active)	58 nM (active) and 74.2 nM (active)	–	7.08 µM (active)	1.58 µM (active)	–	–	–
CCNC(=O)/C=C/c1cccc(Br)c1	inactive	inactive	-10.3%	inactive	–	–	–	–
CC(/C=C/C(=O)NO)=C\[C@@H](C)C(=O)c1ccc(N(C)C)cc1	326 nM (active) and 296 nM (active)	259 nM (active) and 332 nM (active)	–	3.98 µM (active)	6.31 µM (active)	–	–	–
CC1=C(C/C=C(\C)CCC[C@H](C)CCC[C@H](C)CCCC(C)C)C(=O)c2ccccc2C1=O	inactive	inactive	12.7%	inactive	–	–	–	–
Cn1cncc1C(N)(c1ccc(Cl)cc1)c1ccc2c(c1)c(-c1cccc(Cl)c1)cc(=O)n2C (configuration not stated)	1.05 µM (active)	1.86 µM (active)	–	3.55 µM (active)	6.31 µM (active)	–	–	–
